3T3 cytotox: kills NIH 3T3 cells | AID 1345082 | Potency, µM (highest dose often 96.7 µM), most hits filed as inhibitors | NIH 3T3 viability, CellTiter-Glo ATP luminescence, 48-72 h | 4.3% of 94,000 active; also: nearly all actives have a fitted effect of over 55% in size
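Cytotoxicity is measured as loss of cellular ATP: NIH 3T3 cells (400/well) are exposed to compound for 48 or 72 hr at 37 °C, then CellTiter-Glo luminescence is imaged after 10 min at room temperature.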
Luciferase inh: blocks purified firefly luciferase enzyme activity; purified P. pyralis luciferase, luminescence, biochemical; P08659; 2.5% of 76,000 active; AID 1347043; Potency, µM (series often up to 115 µM), most hits filed as inhibitors; also: nearly all actives have a fitted effect of over 65% in size
Target sequence (P08659 whole entry, looked up): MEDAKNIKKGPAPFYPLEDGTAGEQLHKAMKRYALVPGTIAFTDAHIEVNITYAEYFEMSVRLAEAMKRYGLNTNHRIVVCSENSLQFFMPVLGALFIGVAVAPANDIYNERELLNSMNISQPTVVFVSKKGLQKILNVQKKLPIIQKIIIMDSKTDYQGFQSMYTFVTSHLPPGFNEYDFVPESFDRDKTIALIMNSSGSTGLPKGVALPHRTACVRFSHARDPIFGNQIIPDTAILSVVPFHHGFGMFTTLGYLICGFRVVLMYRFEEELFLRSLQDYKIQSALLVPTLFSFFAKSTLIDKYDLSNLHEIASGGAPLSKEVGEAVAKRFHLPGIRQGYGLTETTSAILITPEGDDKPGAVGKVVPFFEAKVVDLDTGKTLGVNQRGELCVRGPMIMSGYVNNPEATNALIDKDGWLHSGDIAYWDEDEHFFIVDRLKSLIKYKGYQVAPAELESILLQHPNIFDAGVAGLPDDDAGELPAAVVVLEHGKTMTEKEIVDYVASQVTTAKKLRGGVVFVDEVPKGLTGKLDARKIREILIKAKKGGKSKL
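Biochemical qHTS: compound (6-point titration) added to 10uM D-luciferin plus 10uM ATP in Tris acetate pH 7.5 buffer with Mg, Tween-20 and BSA, then purified enzyme at 10nM; light output imaged.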
hNpr1 antagonist: human Npr1 receptor antagonism | 1.6% of 76,000 active | P16066 | AID 1347048 | HEK293 hNpr1 GloSensor cGMP, ANP-stimulated luminescence | Potency, µM (titrated, usually from 46.3 µM), hits mostly inhibitors; calls by dose curve; also: nearly all actives have a fitted effect of over 60% in size
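Compound pre-incubated 30 min at room temperature on GloSensor-loaded HEK293 cells stably carrying hNpr1 and the pGS-40F cGMP biosensor. Stimulation uses hNppA at 0.1 nM final; luminescence is taken at baseline and 20 min post-agonist.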
HEK cytotox: kills HEK 293 cells; 6.6% of 94,000 active; Potency, µM (highest dose often 115 µM), actives largely listed as inhibitors; HEK 293 viability, ATP luminescence (CellTiter-Glo), 48-72 h; AID 1345083; also: nearly all actives have a fitted effect of over 60% in size
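250 HEK 293 cells/well; compound by pintool; incubated 48 or 72 hr at 37 degree Celsius; CellTiter-Glo added, 10 min RT, luminescence imaged.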
GPT2 inhibitor: inhibitors of human GPT2 alanine aminotransferase | Potency, µM (doses to about 57.7 µM), actives largely listed as inhibitors | 0.25% of 100,000 active | AID 1671188 | Recombinant GPT2, coupled pyruvate oxidase/HRP Amplex Red fluorescence; also: nearly all actives have a fitted effect of over 60% in size
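Inhibition is scored from Amplex Red fluorescence generated when pyruvate oxidase and HRP act on pyruvate released by GPT2. Reactions contain 10ng/uL enzyme, 250uM a-KG and 2mM L-alanine and run 30 min at room temperature.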
A number is an active result; . = inactive; ? = inconclusive; / = not tested or not shown. Shown are actives, neighbours in structure and some others; about 10% of the full set was active somewhere. Unless noted, calls follow the shape of the dose curve; as a rule, active = well fitted curve in the direction sought with a large enough effect; inconclusive = small, poorly fitted or top-dose-only effect, or another doubt; inactive = no such curve, though single readings can be large; an effect the other way counts as inactive or inconclusive.

SMILES	3T3 cytotox	Luciferase inh	hNpr1 antagonist	HEK cytotox	GPT2 inhibitor
COc1ccc(-c2nc(-c3ccccc3)nc3c2CN(C(=O)c2ccccc2C)CC3)cc1	?	.	.	?	.
COc1ccc(F)cc1-c1ccc(CN2CCCCC2C(=O)NCc2ccccc2F)cc1 (centres undefined)	?	/	/	25µM	/
Clc1ccccc1C1(c2ccnc(C3CCCC3)n2)CCNCC1	31.6µM	.	.	?	.
COc1cccc(-c2ccc(C(=O)NCCN[S+](=O)([O-])c3cccc(C(F)(F)F)c3)cc2)c1	?	/	/	32µM	/
CCc1nc(NCc2cn[nH]c2-c2ccc(Cl)cc2)c2cnn(C)c2n1	44.7µM	.	.	?	.
CN(C)c1ccc(CN2CCC3(CC2)COc2ccccc2C(=O)N3)cc1	22µM	.	.	?	.
Cn1ccc2c(C(=O)NCC3CCOCC3)nc(-c3cccc(N4CCOCC4)c3)cc21	?	.	.	?	.
COc1ccc(CC(=O)N2CCCC(C(=O)N3CCC(c4nc5ncccc5[nH]4)CC3)C2)cc1 (centres undefined)	.	/	/	.	.
O=C(NCC1CC1)c1cc2n(n1)CC(c1ccc(Cl)cc1)OC2 (centres undefined)	39.8µM	.	.	?	.
COCCc1noc(-c2ccccc2OC2CN(C(=O)C(C)C)C2)n1	.	.	.	.	.
c1ccc2sc(N3CCCN(Cc4cc5n(n4)CCNC5)CC3)nc2c1	?	?	.	35µM	.
COc1cccc(NC(=O)Nc2cccc(-c3ccc(N4CCOCC4)nn3)c2)c1	?	1µM	?	?	.
COC(=O)c1ccccc1NC(=O)O[C@@H]1CO[C@H]2[C@@H]1OC[C@@H]2Nc1nccc(-c2ccc3c(c2)OCO3)n1	.	.	.	.	.
COc1cc(-c2cc(C)c3cccc(OC)c3n2)cc2c1OCCN(C(=O)CCN)C2	89µM	.	.	?	.
COc1ccc2cc(C(C)C(=O)Oc3ccc(C(N)=S)cc3)ccc2c1 (centres undefined)	/	/	/	/	.
O=C(Nc1ccc(Cl)cc1)C1=NO[C@@H]2CN(c3ccccn3)C[C@H]12	.	.	.	?	.
CCn1cc(CN(C)C(=O)c2cc(-c3ccc(OC)cc3)cn2CC)c(C)n1	?	40µM	?	35µM	?
O=C1CC2(CCN(C(=O)c3ccc(C(F)(F)F)cc3)CC2)Oc2cc(Cl)ccc21	25µM	.	.	35µM	.
CS(=O)(=O)c1ccc(CN2CCC[C@H]2c2nc(-c3ccnc(N4CCOCC4)c3)no2)cc1	.	.	.	.	.
COc1cccc(CN2CC3(CCN(C)C3)c3cc(C(=O)NC4CCCCC4)ccc32)c1 (centres undefined)	25.1µM	.	.	56.2µM	.
CN1CC(=O)N(C2CCCNC2)Cc2c1ncnc2N1CCCC(O)C1 (centres undefined)	.	/	/	.	.
C[S+](=O)([O-])CCn1ncc2cc(OCc3cccc(-c4ccccc4F)c3)ccc21	?	16µM	?	50µM	.
O=C(NCc1cccc(F)c1)c1cnc2c(c1)N(C(=O)Cc1ccc(O)cc1)CCC2	.	.	.	?	.
O=C(c1ccc2ccccc2n1)N1CCC(c2n[nH]c(=O)n2-c2ccccc2)CC1	45µM	.	.	.	.
COC1CCC(C(=O)N2CC(CNc3ccccc3)C3(C2)CN(c2ccccc2)C3)CC1 (centres undefined)	44.7µM	.	.	63.1µM	.
SMILES	3T3 cytotox	Luciferase inh	hNpr1 antagonist	HEK cytotox	GPT2 inhibitor
O=C(Nc1ccccc1Cl)c1ccc2nnc(-c3ccc(Cl)cc3)n2c1	?	/	/	?	.
COc1ccccc1-c1cccc(CN2CCCC(C(=O)NCc3cccc(F)c3)C2)c1 (centres undefined)	?	/	/	13µM	.
CN(C)C(=O)NCCNC(=O)c1cccc(-c2ncccc2C#N)c1	.	/	/	.	.
O=C(CN1C(=O)C(Oc2ccc(F)cc2)C12CCCCC2)NCC1CC1 (centres undefined)	.	/	/	?	.
COCC(=O)Nc1cc(-c2cccnc2)nn1-c1ccccc1	?	/	/	?	.
O=C(NCCC1CCN(C(=O)Nc2cc(F)cc(F)c2)CC1)c1ccccc1	.	28µM	.	?	.
Cn1ncc2c(C(=O)NCc3ccc4c(c3)OCO4)cc(-c3ccc(C(F)(F)F)cc3)nc21	?	/	/	.	/
COc1cccc(-c2cc(C3CCN(C(=O)Nc4cc(C)cc(C)c4)CC3)[nH]n2)c1	?	.	.	40µM	.
O=C(c1cc2n(n1)CC(c1ccc(Cl)cc1)OC2)N1CCN(c2ccc(F)cc2)CC1 (centres undefined)	?	.	?	40µM	.
O=C(Nc1cc(F)ccc1Cl)c1cnc(-c2ccccc2)nc1-c1ccncc1	.	.	.	.	.
COCc1ccccc1-c1cn(C)c(=O)n2cc(COc3ccc(Cl)cc3)nc12	?	.	?	?	.
O=C1c2cc(N3CCOCC3)nc(-c3ccc(CO)cc3)c2CN1Cc1ccccc1	?	.	.	.	.
CCc1nc2cc(N3CCC(C(=O)NCc4ccccc4F)CC3)cnc2nc1CC	?	.	.	?	.
O=C1[C@H]2CN(Cc3ccc(C(F)(F)F)cc3)C[C@H]2C(=O)N1CCc1ccccc1	22.4µM	.	.	35.5µM	.
O=C(NCc1cccnc1)c1ccc(-c2ccc(N3CCSCC3)nc2)cc1	4.5µM	?	11µM	10µM	?
O=C(NC1CCCCC1)N1C2CCC1CN(c1ccc(C(F)(F)F)cc1)C2	?	/	/	?	.
CC(C)(C)CC(=O)Nc1cnc(-c2ccc(Cl)cc2)nc1	40µM	0.28µM	3.5µM	45µM	.
COCCNC(=O)c1ccc(-c2ccc(N3CCCCCC3)nc2)cc1	?	?	.	?	.
Cc1cc(=O)n(CC(=O)Nc2ccc(C(C)C)cc2)c(N2CCOCC2)n1	?	.	.	?	.

Screens: PubChem BioAssay, National Center for Advancing Translational Sciences (NCATS)
